Laboratory results as given in the supplement of paper PMC6555819.

Key:
Assay in all cases: PBM binding z-score (relative to random genomic background probes); higher = stronger binding; sequences stand for … in GC…GCGATTGACAGCGTAGAATGAAGG
[1] = tested on: FXR:RXRa (NR concentration 270 nM, RXRa partner concentration 90 nM)
Method in brief: (§1)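 Ligand-free nuclear receptor dimers were applied to custom Agilent 4×180K protein-binding microarrays whose double-stranded probes carried direct-repeat seeds, single-nucleotide variants, half-site ablations and random human genomic background sequences in 34-nt variable regions. Incubation lasted 1 h. Binding z-scores were computed against the random background probes from regression-normalized fluorescence.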

[2] = tested on: LXRa:RXRa (NR concentration 270 nM, RXRa partner concentration 90 nM)
Method in brief: as §1

[3] = tested on: LXRa homodimer (NR concentration 270 nM)
Method in brief: as §1

[4] = tested on: LXRb:RXRa (NR concentration 270 nM, RXRa partner concentration 90 nM)
Method in brief: as §1

[5] = tested on: LXRb homodimer (NR concentration 270 nM)
Method in brief: as §1

[6] = tested on: PPARa:RXRa (NR concentration 270 nM, RXRa partner concentration 90 nM)
Method in brief: as §1

[7] = tested on: PPARg:RXRa (NR concentration 180 nM, RXRa partner concentration 90 nM)
Method in brief: as §1

[8] = tested on: PPARg:RXRa 270nM:90nM, anti-RXR (NR concentration 270 nM, RXRa partner concentration 90 nM)
Method in brief: as §1

[9] = tested on: PPARg:RXRa 30nM:10nM, anti-RXR (NR concentration 30 nM, RXRa partner concentration 10 nM)
Method in brief: as §1

[10] = tested on: PPARg:RXRa 90nM:30nM, anti-RXR (NR concentration 90 nM, RXRa partner concentration 30 nM)
Method in brief: as §1

[11] = tested on: PPARg:RXRa DBDmut IVT, anti-RXR (DBD mutation: RXRa K156A/R161A, NR concentration 270 nM, RXRa partner concentration 90 nM)
Method in brief: as §1

[12] = tested on: PPARg:RXRa IVT, anti-PPARg (NR concentration 270 nM, RXRa partner concentration 90 nM)
Method in brief: as §1

[13] = tested on: PPARg DBDmut:RXRa IVT, anti-PPARg (DBD mutation: PPARg1 K132A/R137A, NR concentration 270 nM, RXRa partner concentration 90 nM)
Method in brief: as §1

[14] = tested on: PPARg DBDmut IVT, anti-PPARg (DBD mutation: PPARg1 K132A/R137A, NR concentration 270 nM)
Method in brief: as §1

[15] = tested on: PPARg homodimer (NR concentration 180 nM)
Method in brief: as §1

[16] = tested on: PXR:RXRa (NR concentration 270 nM, RXRa partner concentration 90 nM)
Method in brief: as §1

[17] = tested on: PXR homodimer (NR concentration 270 nM)
Method in brief: as §1

[18] = tested on: RARa:RXR (NR concentration 270 nM, RXRa partner concentration 90 nM)
Method in brief: as §1

[19] = tested on: RARa homodimer (NR concentration 270 nM)
Method in brief: as §1

[20] = tested on: RARb:RXRa (NR concentration 270 nM, RXRa partner concentration 90 nM)
Method in brief: as §1

Sequence	PBM binding z-score [1]	PBM binding z-score [2]	PBM binding z-score [3]	PBM binding z-score [4]	PBM binding z-score [5]	PBM binding z-score [6]	PBM binding z-score [7]	PBM binding z-score [8]	PBM binding z-score [9]	PBM binding z-score [10]	PBM binding z-score [11]	PBM binding z-score [12]	PBM binding z-score [13]	PBM binding z-score [14]	PBM binding z-score [15]	PBM binding z-score [16]	PBM binding z-score [17]	PBM binding z-score [18]	PBM binding z-score [19]	PBM binding z-score [20]
ATCGAAAGGTCGTGGTGAGTATAGAGAAAGGGAA	5.04	4.49	0.646	3.78	1.75	5.5	4.16	4.2	1.54	3.12	1.03	2.12	1.47	1.03	1.89	3.3	0.954	3.84	1.77	4.27
CCTTACGGATCACTGACAGGTTATAGCATTTGGA	0.345	0.818	0.768	0.559	0.661	0.447	0.638	0.275	0.461	0.192	0.71	-0.0645	0.405	0.544	0.811	0.356	0.678	0.397	1.14	0.471
CGTCCAAGGTCATAGGAGGACAGTGAAGACAGAT	7.15	6.2	1.35	4.45	0.52	5.39	4.71	4.97	1.81	3.56	2.87	3.57	0.568	0.524	3.01	5.67	1.55	4.89	1.62	4.98
AGCTCTAGGTAAAGATAGTTCAGTGAATGCAAAT	-0.108	3.76	0.0998	0.693	-0.0126	0.354	0.0941	0.135	-0.22	-0.0707	2.67	1.19	0.745	0.441	0.456	0.84	0.602	0.3	1.11	0.525
GGGACGAGGGCATTCGAGTTGATAGCATGGCGAT	1.09	1.84	-0.143	0.891	0.141	1.25	0.732	0.668	-0.43	0.0864	1.51	1.47	-0.173	0.189	0.254	3.68	1.37	1.08	0.349	2
GCAGACAGGTGAAACGCAGGGAACTCAGGGTGGC	-0.391	-0.181	-0.294	-0.514	-1.21	0.613	0.488	-0.246	-0.526	-0.424	0.902	0.213	0.0548	-0.787	0.0817	-0.255	-0.624	0.127	-0.901	0.545
AGTCAAAGTTCATCTAGGTAACGTTAGATATGCT	6.45	6.1	5.46	3.96	1.99	4.88	6.36	6.31	3.3	5.58	1.25	3.81	1.67	1.07	2.67	5.32	7.67	4.08	0.982	5
CCAGACAGGTGAAAGCTAACTCAGTCTGGTACGC	-0.364	-0.206	-0.559	-0.0941	-0.593	0.302	0.368	-0.0659	-0.35	-0.285	1.15	0.32	-0.519	-0.546	-0.106	-0.352	-0.314	-0.197	-0.137	0.542
AATACAGGGTCATCGTAGGCCATAGTACGCACAG	7.3	6.74	3.23	4.97	1.39	6.02	6.89	6.05	2.98	4.83	3	4.39	3	2.05	3.8	5.45	0.773	5.17	0.832	4.27
CAAACTAGGTCACGAAAGGTCAAAGTCGAATGAC	7.74	8.37	7.89	7.46	2.8	6.76	10.7	8.68	7.48	8.74	8.54	9.04	3.28	2.22	5.79	7.14	2.95	7.8	3.54	5.84
GCTTACGGGTCAAAGGTTATAGAATGAATAGAAT	7.46	6.03	0.9	5.71	0.667	7	11.4	9.46	10.1	10.7	4.71	5.44	1.37	1.09	1.73	6.07	0.466	8.42	0.715	4.59
ATCGAAAGGTCGACAAGGTGAGTATACACCGTTT	4.68	3.45	0.283	3	0.522	4.41	2.79	3.21	1.2	2.21	0.456	1.98	1.72	1.65	1.43	2.86	0.683	3.78	0.202	4.02
GGAACGAGCGCAAGTTGATAGCAGAGTTTGATGG	-0.654	-0.851	-0.781	-1.08	-1.48	-0.641	0.166	-0.948	-0.778	-0.888	-0.621	-0.838	-2.04	-1.98	-1.77	-0.63	-0.349	-1.15	-1.13	-0.612
